In the supplement of paper PMC11732987, “Enantioselective OTUD7B fragment discovery through chemoproteomics screening and high-throughput optimisation” (Communications Chemistry, 2025):

Columns and labels:
Test in all cases: log2 ratio of Biotin-Ahx-Ub-VS probe labelling (fragment/DMSO); higher = less target engagement (more negative = stronger competition), active = hit call of the paper (q ≤ 0.05, log2 ratio ≤ -1)
Conditions in all cases: compound concentration: 200 uM; treatment time: 3 h
USP19 = target: T1, USP19 (UniProt O94966)
T1 sequence (whole entry): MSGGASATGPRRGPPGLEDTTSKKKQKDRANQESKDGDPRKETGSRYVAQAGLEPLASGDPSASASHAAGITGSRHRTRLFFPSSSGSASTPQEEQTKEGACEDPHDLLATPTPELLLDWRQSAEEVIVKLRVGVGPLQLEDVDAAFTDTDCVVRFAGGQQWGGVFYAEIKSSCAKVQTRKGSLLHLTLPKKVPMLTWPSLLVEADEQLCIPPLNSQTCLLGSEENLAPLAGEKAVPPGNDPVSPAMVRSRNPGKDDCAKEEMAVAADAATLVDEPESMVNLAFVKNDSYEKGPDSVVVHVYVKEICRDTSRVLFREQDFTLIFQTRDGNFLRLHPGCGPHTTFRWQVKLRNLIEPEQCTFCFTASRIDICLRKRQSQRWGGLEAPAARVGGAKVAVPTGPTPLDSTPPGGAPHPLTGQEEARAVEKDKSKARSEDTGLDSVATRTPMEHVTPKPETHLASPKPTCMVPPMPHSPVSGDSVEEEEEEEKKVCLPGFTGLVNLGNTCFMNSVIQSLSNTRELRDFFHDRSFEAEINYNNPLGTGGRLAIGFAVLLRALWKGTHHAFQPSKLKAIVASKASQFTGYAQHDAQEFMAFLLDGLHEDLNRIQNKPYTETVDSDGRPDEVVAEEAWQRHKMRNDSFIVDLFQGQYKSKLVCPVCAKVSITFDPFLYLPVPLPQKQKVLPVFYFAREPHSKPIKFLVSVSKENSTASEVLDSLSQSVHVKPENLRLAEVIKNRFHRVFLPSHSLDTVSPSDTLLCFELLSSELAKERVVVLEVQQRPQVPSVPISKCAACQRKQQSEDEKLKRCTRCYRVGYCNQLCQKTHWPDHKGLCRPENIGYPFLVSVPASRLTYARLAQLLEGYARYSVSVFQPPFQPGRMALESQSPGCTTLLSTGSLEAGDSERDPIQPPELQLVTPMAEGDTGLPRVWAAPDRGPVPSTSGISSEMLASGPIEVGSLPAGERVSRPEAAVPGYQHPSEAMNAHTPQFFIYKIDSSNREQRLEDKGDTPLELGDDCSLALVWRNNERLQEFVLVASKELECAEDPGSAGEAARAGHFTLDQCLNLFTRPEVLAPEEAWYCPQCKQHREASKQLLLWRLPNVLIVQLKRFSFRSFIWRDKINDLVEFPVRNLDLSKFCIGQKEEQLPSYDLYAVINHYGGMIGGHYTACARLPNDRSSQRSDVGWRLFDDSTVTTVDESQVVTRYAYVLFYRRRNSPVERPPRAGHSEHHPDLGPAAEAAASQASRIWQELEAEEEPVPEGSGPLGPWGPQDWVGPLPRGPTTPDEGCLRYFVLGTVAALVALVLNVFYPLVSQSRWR
Summary of the method: (§1)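 Global-median-normalised Spectronaut label-free quantities were compared by unpaired t-test, and values are average log2 ratios of fragment over vehicle. Only proteins with ≥2 unique peptides were used. HEK293T lysate (495 µg per sample) was treated in triplicate with fragment at 200 µM or vehicle for 3 h and then with Biotin-Ahx-Ub-VS at 0.5 µM final for 1 h. Labelled DUBs were then NeutrAvidin-enriched, digested with LysC and trypsin, and run by diaPASEF LC-MS/MS.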

USP22 = target: T2, USP22 (UniProt Q9UPT9)
T2 sequence (whole entry): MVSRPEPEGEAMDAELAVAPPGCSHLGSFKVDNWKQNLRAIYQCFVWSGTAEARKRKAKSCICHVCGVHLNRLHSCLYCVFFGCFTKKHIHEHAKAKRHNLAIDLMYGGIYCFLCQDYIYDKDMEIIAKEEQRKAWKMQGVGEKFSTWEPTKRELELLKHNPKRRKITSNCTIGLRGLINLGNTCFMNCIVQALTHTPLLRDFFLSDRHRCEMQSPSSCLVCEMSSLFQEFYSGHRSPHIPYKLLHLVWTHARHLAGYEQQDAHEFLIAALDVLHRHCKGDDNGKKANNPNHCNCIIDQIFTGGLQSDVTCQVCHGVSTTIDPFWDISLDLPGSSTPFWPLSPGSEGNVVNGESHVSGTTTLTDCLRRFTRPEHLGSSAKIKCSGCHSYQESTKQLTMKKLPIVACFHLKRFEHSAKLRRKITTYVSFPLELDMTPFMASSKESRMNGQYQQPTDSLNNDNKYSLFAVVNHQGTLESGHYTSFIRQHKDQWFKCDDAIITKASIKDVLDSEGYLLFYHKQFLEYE
Summary of the method: as §1

USP24 = USP24 (UniProt Q9UPU5)
USP24, sequence (Q9UPU5 whole entry): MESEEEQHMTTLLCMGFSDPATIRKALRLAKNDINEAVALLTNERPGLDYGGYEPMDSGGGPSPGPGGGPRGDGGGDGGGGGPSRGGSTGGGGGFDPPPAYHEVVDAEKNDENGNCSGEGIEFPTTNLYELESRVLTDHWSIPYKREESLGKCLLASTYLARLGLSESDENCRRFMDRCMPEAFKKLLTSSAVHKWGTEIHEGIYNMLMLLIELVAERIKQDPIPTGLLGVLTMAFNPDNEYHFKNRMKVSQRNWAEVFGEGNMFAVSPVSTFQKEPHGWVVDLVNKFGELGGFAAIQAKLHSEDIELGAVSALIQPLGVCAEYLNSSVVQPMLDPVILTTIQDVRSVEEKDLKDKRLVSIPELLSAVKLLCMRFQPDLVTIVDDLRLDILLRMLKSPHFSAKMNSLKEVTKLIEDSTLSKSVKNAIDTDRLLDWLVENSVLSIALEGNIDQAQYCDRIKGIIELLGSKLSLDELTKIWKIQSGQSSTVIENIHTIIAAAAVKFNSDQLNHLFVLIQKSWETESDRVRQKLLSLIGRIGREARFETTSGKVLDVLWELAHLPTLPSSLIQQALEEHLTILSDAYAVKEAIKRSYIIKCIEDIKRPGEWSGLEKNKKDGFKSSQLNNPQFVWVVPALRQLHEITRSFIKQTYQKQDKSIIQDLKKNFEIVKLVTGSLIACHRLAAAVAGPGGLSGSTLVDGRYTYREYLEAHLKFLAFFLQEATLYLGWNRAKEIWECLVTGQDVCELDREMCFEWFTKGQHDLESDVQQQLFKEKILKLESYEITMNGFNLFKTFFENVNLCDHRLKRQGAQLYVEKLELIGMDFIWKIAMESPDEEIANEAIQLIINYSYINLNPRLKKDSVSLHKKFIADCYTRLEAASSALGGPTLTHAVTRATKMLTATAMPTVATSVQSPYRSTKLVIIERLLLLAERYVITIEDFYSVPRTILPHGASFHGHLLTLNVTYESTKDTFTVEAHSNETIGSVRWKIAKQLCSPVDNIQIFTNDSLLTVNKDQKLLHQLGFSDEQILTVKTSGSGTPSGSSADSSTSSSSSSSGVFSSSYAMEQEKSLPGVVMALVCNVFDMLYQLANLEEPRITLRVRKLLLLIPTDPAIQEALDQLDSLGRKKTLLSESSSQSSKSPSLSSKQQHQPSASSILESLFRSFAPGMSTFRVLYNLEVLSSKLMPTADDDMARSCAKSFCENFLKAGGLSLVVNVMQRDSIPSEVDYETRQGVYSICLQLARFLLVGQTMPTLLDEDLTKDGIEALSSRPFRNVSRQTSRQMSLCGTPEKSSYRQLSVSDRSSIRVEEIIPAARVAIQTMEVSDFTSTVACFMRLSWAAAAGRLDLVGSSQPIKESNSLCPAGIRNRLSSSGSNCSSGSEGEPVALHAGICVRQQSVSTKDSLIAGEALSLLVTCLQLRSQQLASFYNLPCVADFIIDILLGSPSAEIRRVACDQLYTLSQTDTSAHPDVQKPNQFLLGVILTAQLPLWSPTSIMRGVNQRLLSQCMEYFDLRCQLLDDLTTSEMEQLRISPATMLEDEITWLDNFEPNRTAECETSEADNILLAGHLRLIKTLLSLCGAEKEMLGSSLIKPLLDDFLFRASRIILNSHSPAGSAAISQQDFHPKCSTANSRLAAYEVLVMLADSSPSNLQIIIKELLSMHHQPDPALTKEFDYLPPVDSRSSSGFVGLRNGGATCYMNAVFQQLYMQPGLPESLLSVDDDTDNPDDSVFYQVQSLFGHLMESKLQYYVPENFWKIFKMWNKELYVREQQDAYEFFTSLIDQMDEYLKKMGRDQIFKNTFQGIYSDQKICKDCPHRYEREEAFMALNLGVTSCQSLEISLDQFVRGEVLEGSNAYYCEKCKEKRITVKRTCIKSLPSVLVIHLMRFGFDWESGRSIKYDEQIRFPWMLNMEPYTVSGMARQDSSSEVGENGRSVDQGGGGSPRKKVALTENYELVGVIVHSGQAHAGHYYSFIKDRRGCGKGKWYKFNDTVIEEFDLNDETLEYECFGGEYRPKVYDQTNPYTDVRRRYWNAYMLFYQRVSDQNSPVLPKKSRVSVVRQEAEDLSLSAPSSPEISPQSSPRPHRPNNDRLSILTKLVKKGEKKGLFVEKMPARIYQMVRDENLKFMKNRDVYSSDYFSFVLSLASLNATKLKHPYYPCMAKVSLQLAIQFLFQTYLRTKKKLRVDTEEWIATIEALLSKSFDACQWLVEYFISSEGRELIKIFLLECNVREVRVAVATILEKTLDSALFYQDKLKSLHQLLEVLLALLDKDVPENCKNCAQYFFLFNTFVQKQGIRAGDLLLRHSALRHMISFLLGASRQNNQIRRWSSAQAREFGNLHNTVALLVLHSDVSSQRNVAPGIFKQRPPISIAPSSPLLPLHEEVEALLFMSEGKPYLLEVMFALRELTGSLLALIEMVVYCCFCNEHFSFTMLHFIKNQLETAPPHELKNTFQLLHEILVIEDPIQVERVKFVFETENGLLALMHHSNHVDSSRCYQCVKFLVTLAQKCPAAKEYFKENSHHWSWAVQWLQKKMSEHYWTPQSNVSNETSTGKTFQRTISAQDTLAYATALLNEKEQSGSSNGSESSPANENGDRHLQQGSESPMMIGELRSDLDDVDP
Summary of the method: as §1

USP25 = target: T3, USP25 (UniProt Q9UHP3)
T3 sequence (whole entry): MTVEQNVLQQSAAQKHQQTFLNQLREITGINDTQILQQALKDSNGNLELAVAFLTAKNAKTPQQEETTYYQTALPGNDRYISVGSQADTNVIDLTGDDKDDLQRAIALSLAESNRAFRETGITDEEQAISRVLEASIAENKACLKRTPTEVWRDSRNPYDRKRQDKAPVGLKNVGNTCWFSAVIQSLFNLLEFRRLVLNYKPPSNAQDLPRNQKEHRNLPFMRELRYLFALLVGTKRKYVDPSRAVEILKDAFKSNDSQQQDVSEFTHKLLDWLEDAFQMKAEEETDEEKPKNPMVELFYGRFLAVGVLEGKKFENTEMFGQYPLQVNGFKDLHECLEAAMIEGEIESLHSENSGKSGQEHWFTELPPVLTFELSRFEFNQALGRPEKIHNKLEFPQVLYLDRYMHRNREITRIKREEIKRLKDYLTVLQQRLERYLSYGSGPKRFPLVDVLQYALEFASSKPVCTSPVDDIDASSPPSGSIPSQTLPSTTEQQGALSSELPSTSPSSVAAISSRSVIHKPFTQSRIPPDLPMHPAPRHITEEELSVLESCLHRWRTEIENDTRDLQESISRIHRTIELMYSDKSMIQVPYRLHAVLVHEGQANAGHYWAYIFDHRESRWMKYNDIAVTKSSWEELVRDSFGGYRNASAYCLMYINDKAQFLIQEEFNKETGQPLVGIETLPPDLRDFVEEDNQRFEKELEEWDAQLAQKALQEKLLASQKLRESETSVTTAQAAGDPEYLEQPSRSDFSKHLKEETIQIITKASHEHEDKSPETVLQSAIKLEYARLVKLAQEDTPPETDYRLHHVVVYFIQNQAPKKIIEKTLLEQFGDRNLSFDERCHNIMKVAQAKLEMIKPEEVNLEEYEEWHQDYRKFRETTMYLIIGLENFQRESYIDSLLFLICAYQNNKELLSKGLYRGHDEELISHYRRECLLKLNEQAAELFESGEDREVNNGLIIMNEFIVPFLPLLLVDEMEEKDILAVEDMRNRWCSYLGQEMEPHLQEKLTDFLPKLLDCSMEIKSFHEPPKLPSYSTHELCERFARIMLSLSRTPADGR
Summary of the method: as §1

USP28 = target: T4, USP28 (UniProt Q96RU2)
T4 sequence (whole entry): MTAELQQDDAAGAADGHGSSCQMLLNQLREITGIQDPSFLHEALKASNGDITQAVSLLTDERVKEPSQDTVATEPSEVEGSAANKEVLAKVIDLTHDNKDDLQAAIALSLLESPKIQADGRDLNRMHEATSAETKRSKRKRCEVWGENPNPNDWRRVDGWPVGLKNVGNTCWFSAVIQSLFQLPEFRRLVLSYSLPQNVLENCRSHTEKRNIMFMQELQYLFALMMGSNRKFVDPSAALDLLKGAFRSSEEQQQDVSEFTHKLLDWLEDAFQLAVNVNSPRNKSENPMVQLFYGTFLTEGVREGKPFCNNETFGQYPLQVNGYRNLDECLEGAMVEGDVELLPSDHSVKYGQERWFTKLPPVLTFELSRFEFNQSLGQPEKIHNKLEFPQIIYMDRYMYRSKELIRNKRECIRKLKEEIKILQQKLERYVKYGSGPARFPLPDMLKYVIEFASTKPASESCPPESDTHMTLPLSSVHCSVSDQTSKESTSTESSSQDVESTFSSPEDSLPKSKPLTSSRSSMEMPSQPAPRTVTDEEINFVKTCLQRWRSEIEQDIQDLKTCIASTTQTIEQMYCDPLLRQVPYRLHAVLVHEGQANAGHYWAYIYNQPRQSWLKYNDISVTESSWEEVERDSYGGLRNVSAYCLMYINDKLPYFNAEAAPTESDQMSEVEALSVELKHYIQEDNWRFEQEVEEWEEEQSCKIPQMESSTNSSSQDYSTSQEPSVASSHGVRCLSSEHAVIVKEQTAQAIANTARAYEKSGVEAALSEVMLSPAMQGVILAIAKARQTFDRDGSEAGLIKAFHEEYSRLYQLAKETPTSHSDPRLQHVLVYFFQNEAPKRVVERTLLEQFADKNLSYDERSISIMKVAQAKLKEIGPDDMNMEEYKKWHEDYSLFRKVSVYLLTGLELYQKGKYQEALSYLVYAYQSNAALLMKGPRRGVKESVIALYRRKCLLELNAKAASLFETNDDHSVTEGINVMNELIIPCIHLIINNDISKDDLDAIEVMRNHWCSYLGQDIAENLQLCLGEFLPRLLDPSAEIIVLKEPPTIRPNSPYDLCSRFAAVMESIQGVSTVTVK
Summary of the method: as §1

Measured: log2 ratio of Biotin-Ahx-Ub-VS probe labelling

O=C(CCl)N1CCC(C(=O)N2CCCC2)CC1
inactive: USP19 -0.228 | USP22 0.0347 | USP24 -0.075 | USP25 -0.128 | USP28 -0.299
